Hit rate of the full screen: of about 370,000 compounds, about 2,000 (0.54%) were called active. The entries come from a sample that favours actives as a whole. Values without a mark were called inactive. No stated cut-off is given here; in the data, active means inhibition above about 30%; inactive means the rest.

In this experiment the test system is Crimean-Congo hemorrhagic fever virus L polyprotein viral ovarian tumor (vOTU) protease domain. Description: CCHFV vOTU protease inhibitors, primary screen, biochemical, Pep-AMC substrate, fluorescence (AID 651958). Further: 0% = vehicle wells with enzyme and 100% = no enzyme wells. The conditions noted are these: at 11.5 µM, active compounds read high.
The term inhibition denotes the change of the read-out against control, counted positive when it falls. `COC(=O)c1ccc(CN2C(=O)[C@]3(OCCC=C[C@H]3C)c3c(Br)cccc32)cc1`: the inhibition was 10.2%.
Then `Oc1ccc(N=Cc2sc3ccccc3c2Cl)cc1`, with 97.4% (active); and `COc1ccc(C2=Nc3cc(C)ccc3OC2)cc1`, with 14.7%.
With `CC(C)NC(=O)C1(C)CCCCN1Cc1cccc(C(F)(F)F)c1` (stereo not drawn), the inhibition is 0.49%.
Next, `CCc1ccc(OC(C)C(=O)Nc2ccc(S(=O)(=O)Nc3cc(C)on3)cc2)cc1` (stereo not drawn): 7.95%; `O=C(c1ccc(F)cc1)N1CCC(C(=O)N2CCN(S(=O)(=O)c3ccccc3Br)CC2)CC1`: -5.29%; `CN1OC[C@@H]2CN(C(=O)c3cccnc3)[C@H](c3ccc(N4CCCCC4)cc3)C[C@@H]21`: -0.01%.
Next, `O=C(Nc1cccc(S(=O)(=O)N2CCCCC2)c1)c1ccc2c(c1)OCO2`: 30.3% (active); `CCCc1ccc(-c2c(C)sc(NC(=O)c3ccnn3C)c2C#N)cc1`: 13%; `CCc1ccc(C2C(C#N)=C(N)N(N(C)C)C3=C2C(=O)CCC3)s1` (stereo not drawn): 1.4%.
Then `O=C1NC(c2ccc(-c3ccccc3[N+](=O)[O-])o2)C(C(=O)c2ccc(Cl)cc2)C(O)(C(F)(F)F)N1` (stereo not drawn), with 38.5% (active); and `COC(=O)C1=CN(c2c(C)cc(C)cc2C)C(N)=C(C#N)C1c1cccc(F)c1` (stereo not drawn), with 4.61%; and `CCCCNC(=O)C[C@@H]1C[C@@]2(C(=O)OC)CC(C)(C)CC=C2N(Cc2ccco2)C1=O`, with 4.7%.
`CCn1c(SCC(=O)NC2=NCCS2)nnc1C(C)NC(=O)c1ccccc1F` (stereo not drawn): the inhibition was 0.18%.
Then `C=CCSC1=C(C#N)C(c2cc(Br)c(O)c(OC)c2)CC(=O)N1` (stereo not drawn), with -4.94%; and `COC(=O)[C@@]12C[C@@H](CC(=O)NCc3cccc(C(F)(F)F)c3)C(=O)N(Cc3ccco3)C1=CCC(C)(C)C2`, with 34.5% (active).
Take `O=C(Oc1ccccc1C(=S)N1CCCCC1)c1cc([N+](=O)[O-])cc([N+](=O)[O-])c1`: the inhibition was -1.38%.
On to `O=C(COC(=O)/C=C/c1ccc(S(=O)(=O)N2CCCCCC2)cc1)NCc1ccccc1Cl`, for which the inhibition is -8.91%.
Consider `CSc1ccccc1NC(=O)CN(C)CC(=O)Nc1cccc(Br)c1`, for which the inhibition was 0.92%.
For the molecule `COc1ccc(-c2cn(-c3ccc(C)cc3)c(=O)n2CC(=O)Nc2ccc(OC)c(OC)c2)cc1`, the inhibition is 15.2%.
Turning to `COC(=O)C1=C(Nc2ccc(C)cc2)C=C(C)C(C(=O)OC)C1c1ccc(F)cc1` (stereo not drawn), the inhibition was 15.8%.
Next, `CC(=O)OCc1cc(=O)n(C)c(=O)n1C`: -3.25%.
Then `Cc1ccc2[nH]c(=O)c(CC=C(Cl)Cl)c(C)c2c1`, with 3.16%.

Source of the values: PubChem BioAssay AID651958 (The Scripps Research Institute Molecular Screening Center, 2012).
